The nature of assay [1]: NCI Yeast Anticancer Drug Screen. Data for the rad50 strain (AID 155).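 Also: 0% = growth of vehicle-only cultures of the same strain.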 The note with it: S. cerevisiae rad50 strain growth inhibition; at 50.0 µM; hits give high values. Summed up:
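Readout: growth inhibition relative to vehicle-treated cultures. Compound exposure was carried out in a genetically defined yeast strain deficient in DNA damage repair.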

A short description of assay [2]: NCI Yeast Anticancer Drug Screen. Data for the mec2-1 strain (AID 157). Particulars: S. cerevisiae mec2-1 strain, at 50.0 µM, hits give high values. In a few lines: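 Test agents were screened against the mec2-1 yeast strain, with defined DNA repair or cell cycle alteration. Growth was scored as inhibition against vehicle-only controls.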
Assay [3] in a line: NCI Yeast Anticancer Drug Screen. Data for the sgs1 mgt1 strain (AID 161).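 Also: 0% = growth of cultures given vehicle only.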 The note with it: S. cerevisiae sgs1 mgt1 strain, at 50.0 µM, hits give high values. In a few lines:
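Read-out: growth inhibition vs vehicle controls. Cells: mutant yeast strain deficient in DNA damage repair.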

The nature of assay [4]: NCI Yeast Anticancer Drug Screen. Data for the cln2 rad14 strain (AID 165).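 Also: 0% = growth equal to vehicle treated cultures.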 Particulars: S. cerevisiae cln2 rad14 strain, at 50.0 µM, hits give high values. Summed up:
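Growth of compound-exposed yeast (cln2 rad14 genotype) measured and expressed as inhibition relative to vehicle.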

Assay [5] is described as follows: NCI Yeast Anticancer Drug Screen. Data for the bub3 strain (AID 167). Particulars: S. cerevisiae bub3 mutant strain, at 50.0 µM, hits give high values. Summed up: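 Readout: yeast growth inhibition, expressed relative to vehicle-only wells. The test organism is a mutant strain from a panel with lesions in DNA repair or checkpoint genes.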
Assay [6] in a line: NCI Yeast Anticancer Drug Screen. Data for the mlh1 rad18 strain (AID 175). Particulars: S. cerevisiae mlh1 rad18 strain growth inhibition; at 50.0 µM; hits give high values. Summed up: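 In this whole-cell yeast screen, a strain with altered DNA damage repair is challenged with compound, and its growth is measured against matched vehicle-treated controls.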

The panel holds about 79,000 compounds, 15% with a hit somewhere; the sample as a whole holds those more often. A number with no mark means an inactive call. The source made the active and inactive calls. Rule as the data show it: active = growth inhibition above about 70%; inactive = the rest.

As for `CC(=O)c1cccc(NC(=O)Nc2cccc(O)c2)c1`, the growth inhibition in assay [1] was 4.5%; in assay [2], 19.9%; in assay [3] it was -5.35%; in assay [4] it was 7%; in assay [5] it was 56.1%; in assay [6], -0.25%.
Regarding `COc1ccc(C(=O)c2ccc(OC)cc2OC)cc1`, the growth inhibition is -4.15% in assay [1]; 1.7% in assay [2]; 21.4% in assay [3]; -23.1% in assay [4]; 3.05% in assay [5]; 1.3% in assay [6].
For `COc1ccc(SSc2ccc(OC)cc2)cc1`, the growth inhibition in assay [1] is 25.9%; in assay [2], -1.1%; in assay [3] it was 12.2%; in assay [4], 1.95%; in assay [5] it was 6.2%; in assay [6], 18.8%.
Consider `CCOC(=O)NC1c2ccccc2Oc2ccccc21`, for which the growth inhibition was -4.5% in assay [1]; -5.4% in assay [2]; 4.95% in assay [3]; -16.3% in assay [4]; 11% in assay [5]; 2.3% in assay [6].
With `COc1c2c(cc3c(CCc4ccccc4)cc(=O)oc13)CCC(C)(C)O2`, the growth inhibition in assay [1] was -5.95%; in assay [2] it was -22.8%; in assay [3] it was -6.5%; in assay [4] it was 15.4%; in assay [5], -5.75%; in assay [6] it was -27.3%.
As to `Cn1c(=O)c2c(nc(Cl)n2Cc2ccccc2)n(C)c1=O`, the growth inhibition in assay [1] is -39.8%; in assay [2] it was 5.1%; in assay [3] it was -14.6%; in assay [4], 23.6%; in assay [5], 0.8%; in assay [6], 21.4%.
As to `N[C@@H]1c2c(Br)sc(Br)c2C(=O)[C@H]1Br`, the growth inhibition in assay [1] is -5.35%; in assay [2], -2.85%; in assay [3], 5.6%; in assay [4], 5.95%; in assay [5], -7.05%; in assay [6], -17.4%.
With `c1ccc(C2SCCN2c2ccccc2)cc1` (stereo unspecified), the growth inhibition in assay [1] is 9.2%; in assay [2], -0.35%; in assay [3], -20.4%; in assay [4] it was 9.95%; in assay [5] it was 11.8%; in assay [6], -14.4%.
In the case of `C/C(=N/NS(=O)(=O)c1ccc(C)cc1)C(=NO)/C(C)=N\NS(=O)(=O)c1ccc(C)cc1`, the growth inhibition in assay [1] was 55.6%; in assay [2] it was 70.2% (active); in assay [3], 45.4%; in assay [4], 86.2% (active); in assay [5] it was 49.9%; in assay [6], 60.5%.
As to `O=C(O)c1ccc(O)cc1O`, the growth inhibition was 12.8% in assay [1]; 18.6% in assay [2]; -25.2% in assay [3]; -29.4% in assay [4]; -4.65% in assay [5]; -2.5% in assay [6].
Consider `COc1ccc(C2S/C(=C\c3cccc([N+](=O)[O-])c3)C(=O)N2NC(=O)Cc2ccccc2)cc1` (stereo unspecified), for which the growth inhibition is 0.65% in assay [1]; -21.2% in assay [2]; 3.85% in assay [3]; -58.6% in assay [4]; 36% in assay [5]; 12.4% in assay [6].
With `CC12CC3CC/C(=N\O)C(C1)C3(N1CCOCC1)C/C2=N/O` (stereo unspecified), the growth inhibition in assay [1] was -22.2%; in assay [2], -16.7%; in assay [3], -10.2%; in assay [4], 0.3%; in assay [5], -14.8%; in assay [6], 8.8%.
For the compound `O=c1[nH]c(=O)n(C2CC(O)C(CO)O2)c2ncncc12` (stereo unspecified), the growth inhibition in assay [1] is -0.85%; in assay [2], -0.3%; in assay [3], 4.45%; in assay [4] it was 2.15%; in assay [5], -10.1%; in assay [6], -57.1%.
On to `C/C(CC(=O)Nc1cc(Cl)c(Cl)cc1Cl)=N\NC(N)=O`, for which the growth inhibition in assay [1] is 28.8%; in assay [2] it was 11.7%; in assay [3] it was 1.55%; in assay [4] it was 24.4%; in assay [5], 30.3%; in assay [6] it was 19.4%.
`Cc1nccc2cccc(CNC(C)C)c12`: the growth inhibition was 3.7% in assay [1]; 2.7% in assay [2]; 4.1% in assay [3]; 7% in assay [4]; -11.2% in assay [5]; -4.25% in assay [6].
Turning to `C[N+](C)(C)c1ccc2c(c1)CCC/C2=N\N`, the growth inhibition was 12.8% in assay [1]; 9% in assay [2]; 11.6% in assay [3]; -9.2% in assay [4]; 13.5% in assay [5]; 4.3% in assay [6].
Regarding `Cc1cccc(C2CCCCC2OS(C)(=O)=O)c1` (stereo unspecified), the growth inhibition was -2.95% in assay [1]; -6.4% in assay [2]; -16.9% in assay [3]; -10.1% in assay [4]; 11.8% in assay [5]; -13.6% in assay [6].
With `O=C(NC1CCCCC1Cl)C1CCCCC1` (stereo unspecified), the growth inhibition in assay [1] was 17.1%; in assay [2], 18.6%; in assay [3] it was 2.15%; in assay [4], 5.4%; in assay [5], -6.7%; in assay [6] it was -14.8%.
As for `COCCC(=O)SCc1ccccc1`, the growth inhibition was 9.55% in assay [1]; -45.3% in assay [2]; -9.2% in assay [3]; -35.6% in assay [4]; -16.5% in assay [5]; 1% in assay [6].
With `N#CCCN(C1=NN(C(=O)CC(=O)Nc2ccccc2)C(c2ccccc2)C1)c1ccccc1Cl` (stereo unspecified), the growth inhibition was -5.05% in assay [1]; -3.9% in assay [2]; -36% in assay [3]; 27.9% in assay [4]; -1.15% in assay [5]; -9.2% in assay [6].
Consider `CNC(=O)Nc1cc(C)ccc1Cl`, for which the growth inhibition in assay [1] is -0.9%; in assay [2] it was -6.05%; in assay [3], -8.55%; in assay [4] it was -70%; in assay [5], 1.15%; in assay [6] it was -6.7%.

The record behind these values is PubChem BioAssay (NCI).
